From PubChem BioAssay
This excerpt belongs to a sample that is enriched for hits.
GIRK2 activator: Activates human GIRK2-containing potassium channels; P48051; HEK293 GIRK2/NPY4 cells, thallium flux fluorescence; activation (% efficacy), % for hits at 37.5 µM; 34,000 tested, under 10 active;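 active means primary screen hit, no activity in plain HEK293 cells, and in GIRK2-only cells above 5% efficacy rising with concentration; inactive means the rest, including fluorescent compounds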;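 further: efficacy is normalized control-subtracted fluorescence 15 s after thallium addition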
Target sequence (P48051 whole entry, looked up): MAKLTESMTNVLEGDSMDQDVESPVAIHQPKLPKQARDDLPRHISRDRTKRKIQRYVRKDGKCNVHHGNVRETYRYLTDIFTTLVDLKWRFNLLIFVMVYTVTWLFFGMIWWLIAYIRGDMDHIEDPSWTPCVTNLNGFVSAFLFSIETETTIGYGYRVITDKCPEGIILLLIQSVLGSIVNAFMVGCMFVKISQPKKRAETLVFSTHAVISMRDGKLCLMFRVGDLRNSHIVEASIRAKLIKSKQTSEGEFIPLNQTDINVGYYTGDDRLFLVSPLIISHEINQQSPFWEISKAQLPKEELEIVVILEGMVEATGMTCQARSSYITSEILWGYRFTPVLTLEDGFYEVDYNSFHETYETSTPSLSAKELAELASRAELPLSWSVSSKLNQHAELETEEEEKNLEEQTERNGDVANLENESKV
AMPAR-TARP mod: modulates AMPAR-stargazin complexes. HEK293 GluA2+stargazin, membrane potential dye (FDSS), glutamate EC50; hits were called plate by plate, in both directions. AID 1259245. calls only at 30 µM. 40,000 tested, 3.5% active. O88602+P19491;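 active means any of four per-well response measures lying three or more SD from its plate-wide compound average, in either direction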
Each line names hits and unclear results; the compound was inactive in the other large screens; ! = not active in a repeat.

COc1ccc(-c2ccc(=O)n(CCNS(=O)(=O)c3c(C)cc(C)cc3C)n2)cc1	none (no result: GIRK2 activator)
COc1ccc(-c2nnc(NC(=O)c3ccn(C)n3)o2)cc1OC	none
CN1CCOc2ccc(NS(=O)(=O)c3ccc(-c4ccccc4)cc3)cc2C1=O	none (no result: GIRK2 activator)
CCCN1CCCc2cc(CCNC(=O)C(=O)Nc3cc(Cl)ccc3C#N)ccc21	none (no result: GIRK2 activator)
CNC(=O)c1c(N)sc2c1CCC2	none
CC(=O)CC1(O)C(=O)N(CCCOc2ccccc2C)c2ccccc21 (centres undefined)	none
COC(=O)CN1CCN(c2nc3c(c(=O)[nH]c(=O)n3C)n2CCc2ccccc2)CC1	none (no result: GIRK2 activator)
COc1cc(OC)cc(C2=NC3(CCCC3)N=C2SCC(=O)Nc2ccccc2)c1	AMPAR-TARP mod active
O=C(c1ccc(S(=O)(=O)N2CCOCC2)cc1)N(C(=O)N1CCCCC1)c1cccc(Cl)c1	AMPAR-TARP mod active
COC(=O)c1ccc2c(=O)n(CCN3CCCCC3)c(=S)[nH]c2c1	none
Cn1nnc2c(SCC(=O)N3CCN(c4ccccc4)CC3)ncnc21	none
Cc1cc(C)n(CCNC(=O)Cn2c3c(c4ccccc42)CCC3)n1	none
COc1ccc(Cl)cc1C(=O)NCC(O)(c1cccs1)C1CC1 (centres undefined)	AMPAR-TARP mod active
O=C(c1cccs1)N1CCC(c2nnc(-c3ccc(F)cc3)o2)CC1	none
Cc1nc(NC(=O)c2cccc(Br)c2)sc1C	AMPAR-TARP mod active
O=C(NCCCn1cccc1)c1cc(-c2ccccc2)n[nH]1	none
CCOc1ccc2nc(N(CCN3CCOCC3)C(=O)c3ccc(S(C)(=O)=O)cc3)sc2c1	AMPAR-TARP mod active (no result: GIRK2 activator)
CC(=O)N1CC(C(=O)Nc2cc3ccccc3oc2=O)C1	none
CCc1cccc2sc(N3CCN(C(=O)Cc4ccc(S(=O)(=O)CC)cc4)CC3)nc12	AMPAR-TARP mod active (no result: GIRK2 activator)
CN(c1ccsc1C(=O)Nc1cc(F)cc(F)c1)S(=O)(=O)c1ccccc1	none
COc1ccc(S(=O)(=O)Nc2nc(CCC(=O)NC(C)C)cs2)cc1	none
CCOc1ccc(-n2nnnc2SC(C)C(=O)Nc2ccccc2C)cc1 (centres undefined)	none (no result: GIRK2 activator)
O=S(=O)(NCC(O)c1ccc(C(F)(F)F)cc1)c1ccc(Br)s1 (centres undefined)	AMPAR-TARP mod active (no result: GIRK2 activator)
O=S(=O)(NCC(O)c1ccc(C(F)(F)F)cc1)c1ccccc1Cl (centres undefined)	none
O=C(Cn1c(=O)c2sccc2n(Cc2ccc([N+](=O)[O-])cc2)c1=O)NCc1ccco1	none
COc1cccc2sc(N(CCCN(C)C)C(=O)c3cc(C)nn3C)nc12	none
Cc1ccc(OCc2ccc(C(=O)Nc3cccc(Cl)c3)o2)cc1	none (no result: GIRK2 activator)
COc1cc(/C=C/C(=O)Nc2nnc(-c3ccn(C)n3)o2)cc(OC)c1OC	AMPAR-TARP mod active
COc1cc(/C=C2\Oc3cc(O)ccc3C2=O)cc(OC)c1OC	AMPAR-TARP mod active (no result: GIRK2 activator)
O=C(c1cccs1)N(C(=O)N1CCCCC1)c1cccc(Cl)c1	none
COc1cccc(N2CC(c3nc4ccccc4n3CC(O)COc3cc(C)ccc3C)CC2=O)c1 (centres undefined)	none
COC(=O)c1ccc2c(=O)n(CCC(=O)NCCCN3CCOCC3)c(=S)[nH]c2c1	AMPAR-TARP mod active
CN(C)C(CNC(=O)c1ccc2ccccc2c1)c1cccs1 (centres undefined)	none
COc1ccc(-c2nnc3ccc(OCCNC(=O)c4ccccc4)nn23)cc1OC	none
CCS(=O)(=O)N1CCCc2cc(NC(=O)Nc3ccc(OC)cc3)ccc21	none
O=C(COc1ccc(C(=O)c2ccccc2)cc1)NCCn1nc(-c2ccc(Cl)cc2)ccc1=O	AMPAR-TARP mod active
CC1=NN(c2ccccc2)C(=O)C1C(=O)c1cccc(F)c1 (centres undefined)	AMPAR-TARP mod active
O=S(=O)(c1ccc2c(c1)CCCC2)N(Cc1ccsc1)Cc1ccccn1	none (no result: AMPAR-TARP mod)
COc1cccc2sc(N(CCN(C)C)C(=O)c3cc(C)nn3C)nc12	AMPAR-TARP mod active
COCCn1c(=S)[nH]c2cc(C(=O)N3CCN(c4ccccc4)CC3)ccc2c1=O	none
CS(=O)(=O)N1CCCC(C(=O)N(Cc2ccccc2)Cc2ccccc2)C1 (centres undefined)	none
COc1cc(-c2nnc(NC(=O)c3cc(C)n(C)n3)o2)cc(OC)c1OC	AMPAR-TARP mod active
CCC(C)NC(=O)c1cc2cc(Br)cc(OC)c2oc1=O (centres undefined)	none
O=C(NCCc1ccccc1)C(=O)NCC1CCN(C(=O)COc2ccccc2)CC1	AMPAR-TARP mod active
COc1nn(C)cc1C(=O)NCC(O)(c1ccccc1)C1CC1 (centres undefined)	none (no result: GIRK2 activator)
COc1ccc(NC(=O)C(=O)c2cn(CC(=O)N3CCOCC3)c3ccccc23)cc1	none (no result: GIRK2 activator)
O=C(CSc1nc(-c2ccco2)cc(C(F)(F)F)n1)N1CCSCC1	none (no result: GIRK2 activator)
CCNc1cc(C)nc(NCCNC(C)=O)n1	none (no result: AMPAR-TARP mod)
COCCn1c(=S)[nH]c2cc(C(=O)N3CCc4ccccc4C3)ccc2c1=O	AMPAR-TARP mod active
Cc1cc(C)cc(NC(=O)Nc2c(C)nc3cc(C)ccn3c2=O)c1	none
CCCCCNC(=O)c1cc(-c2cccc(OC)c2)nc2c1c(C)nn2C1CCS(=O)(=O)C1 (centres undefined)	none
CCCc1c(C(=O)NCCO)nnn1-c1ccc(C)cc1	none
Cn1c(=O)[nH]c(=O)c2c1nc(N1CCNCC1)n2CC(O)COc1ccc(Cl)cc1 (centres undefined)	AMPAR-TARP mod active (no result: GIRK2 activator)
CSCCn1c(=NC(=O)c2cc(C)no2)sc2cc3c(cc21)OCCO3	AMPAR-TARP mod active
O=C(Nc1ccc2c(c1)CN(S(=O)(=O)c1ccccc1)CC2)c1cnccn1	AMPAR-TARP mod active
CCOCCn1c(=O)c2c(nc3n(-c4ccc(C)cc4)c(C)cn23)n(C)c1=O	none (no result: GIRK2 activator)
COc1cccc(C(=O)NCCS(=O)(=O)N2CCC3(CC2)OCCO3)c1	AMPAR-TARP mod active (no result: GIRK2 activator)
COc1ccc(OC)c2sc(N(CCN3CCOCC3)C(=O)/C=C/c3ccc([N+](=O)[O-])cc3)nc12	none
CSc1ccc(-c2noc(CSc3nc4ccccc4c(=O)n3Cc3ccco3)n2)cc1	none (no result: GIRK2 activator)
CCc1nc2sc3c(c2c2nncn12)CCC3	AMPAR-TARP mod active
CCN(Cc1ccccc1)C(=O)C(=O)c1c[nH]c2ccccc12	AMPAR-TARP mod active (no result: GIRK2 activator)
O=C1/C(=C/c2ccccc2F)Oc2cc(O)ccc21	none (no result: GIRK2 activator)
COc1ccc(C)c2sc(N(CCN3CCOCC3)C(=O)c3cc(C)ccc3C)nc12	none (no result: GIRK2 activator)
COCCn1c(=O)c2c(nc3n(-c4ccccc4C)c(-c4ccccc4)cn23)n(C)c1=O	none (no result: GIRK2 activator)
CN1CCN(NC(=O)C(=O)Nc2ccc3c(c2)OCCO3)CC1	AMPAR-TARP mod active (no result: GIRK2 activator)
COCCn1c(-c2ccc([N+](=O)[O-])cc2)nc2sc3ccccc3c(=O)c2c1=O	AMPAR-TARP mod active
COc1ccccc1-c1coc2cc(OCc3ccc(F)cc3)ccc2c1=O	none (no result: GIRK2 activator)
CCc1ccc(OCCOCC(O)CN2CCN(c3ccccc3F)CC2)cc1 (centres undefined)	none (no result: GIRK2 activator)
Cc1ccc(-c2ccc(=O)n(CCCNS(=O)(=O)c3c(C)cc(C)cc3C)n2)cc1	AMPAR-TARP mod active
CCc1nc(-n2cccc2)sc1C(=O)NCCCc1ccccc1	none
Cn1c(=O)c2c(SCC(=O)NCCc3ccccc3)ccnc2n(C)c1=O	none
O=S(=O)(NCC(O)c1ccsc1)c1ccc(F)c(Cl)c1 (centres undefined)	none
